Compounds with a hit are over-represented: about 2.5% of the library has one in this group of screens.
PRMT1 inh: inhibitors of human PRMT1; Q99873; recombinant PRMT1, activity-based probe fluorescence polarization; inhibition, % at 2.79 µM; actives 1.3% (n = 370,000); AID 652257;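 active = inhibition above about 21% made by adding two undisclosed values, limit read from the data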
Target sequence (Q99873 whole entry, looked up): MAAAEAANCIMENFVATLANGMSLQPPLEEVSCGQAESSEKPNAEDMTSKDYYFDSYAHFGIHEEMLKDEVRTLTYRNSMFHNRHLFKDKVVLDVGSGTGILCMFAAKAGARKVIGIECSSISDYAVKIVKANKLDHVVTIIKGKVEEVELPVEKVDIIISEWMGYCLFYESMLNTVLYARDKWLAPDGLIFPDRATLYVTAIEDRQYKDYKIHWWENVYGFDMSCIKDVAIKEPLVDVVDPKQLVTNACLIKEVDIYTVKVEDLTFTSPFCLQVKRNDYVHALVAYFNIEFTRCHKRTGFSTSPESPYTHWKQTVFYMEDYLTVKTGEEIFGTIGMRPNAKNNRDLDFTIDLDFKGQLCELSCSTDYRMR
LEDGF integ inh: blocks HIV-1 LEDGF/p75-dependent DNA integration | actives 0.64% (n = 370,000) | inhibition, % at 3.7 µM | AID 743269 | TR-FRET IN-LEDGF/p75 DNA integration, Eu/Cy5;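 active = inhibition above the screen-wide mean plus 3 SD, cut at about 13% in these data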;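 note: signal is the Cy5 over europium emission ratio at 671 and 618 nm; 0% = plate median of compound wells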
MBD2 inh: inhibitors of human MBD2 binding to methylated oligonucleotide. actives 0.31% (n = 370,000). Q9UBB5. AID 686964. TR-FRET. inhibition, % at 4.4 µM; in the data active = inhibition above about 13%
UHRF1 binding: UHRF1 methyl-DNA binding inhibition. AID 687016. actives 0.75% (n = 370,000). inhibition, % at 4.4 µM. UHRF1 binding to methylated oligo, TR-FRET; in the data active = inhibition above about 21%;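 note: UHRF1 SRA domain binding a hemimethylated CpG hairpin DNA probe; 0% = median of test compound wells and 100% = reference inhibitor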
PRMT1 confirm: PRMT1 (human) inhibition, FP confirmation; actives 42% (n = 3,300); shares compounds with PRMT1 inh; inhibition, % at 2.79 µM; recombinant His-PRMT1, activity-based probe fluorescence polarization;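 active = mean inhibition across replicates above the hit cutoff derived for the earlier primary screen, cut at about 22% in these data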
Starred values were filed as active, the others as inactive; x = no result given.

SMILES | PRMT1 inh | LEDGF integ inh | MBD2 inh | UHRF1 binding | PRMT1 confirm
COC(=O)C1CSC(C)(C)C(=O)N1 (stereo not given) | 3 | 0 | -1 | 1 | x
Cn1cnnc1SCc1ccccc1 | -3 | -4 | 3 | -2 | x
CCOC(=O)CC(=O)CSc1ncnc2c1nnn2-c1ccccc1 | 64* | -5 | 4 | 0 | 92*
C=CCSC1=N/C(=C\c2ccc3c(c2)OCO3)C(=O)S1 | 3 | 2 | 0 | 3 | x
COc1ccccc1C1CCN(C(=O)c2cnn(-c3ccccc3)c2C)CC1 | 4 | -4 | 4 | 1 | x
COc1ccccc1N/C=C1/Sc2cc(Cl)ccc2NC1=O | 0 | 4 | 2 | 3 | x
Cn1cc(/C=C2\SC(=O)NC2=S)c2ccccc21 | 28* | -4 | -4 | -7 | 5
Cc1noc(C)c1C(=O)Nc1cc(S(=O)(=O)N2CCCCC2)ccc1N(C)C | 2 | 2 | 0 | -3 | x
CN(C)c1cccc(NC(=O)c2cccc3ccccc23)c1 | -7 | 2 | -4 | -4 | x
CN(C(=O)NC1CCCCC1)[C@H]1C[C@H]2c3[nH]c4ccccc4c3CCN2C(=O)[C@H]1CO | 33* | 4 | -3 | -11 | 1
CC(=O)Oc1ccc(N2C(=O)C3C4C=CC(CO)(O4)C3C2=O)cc1 (stereo not given) | 85* | 4 | 2 | 6 | 79*
Cc1nnc(SCC2=C(C(=O)O)N3C(=O)C(NC(=O)Cn4nc(C(F)F)cc4C)C3SC2)s1 (stereo not given) | 25* | 4 | 6 | 0 | 29*
O=C(COc1ccccc1C(=O)O)Nc1nc2ccc([N+](=O)[O-])cc2s1 | -2 | -3 | -6 | -3 | x
O=C(CCCSc1ccc(Cl)cc1)Nc1cc(S(=O)(=O)N2CCOCC2)ccc1O | 49* | -4 | 3 | 0 | 22*
CCOC(=O)c1ccc(NC(=O)c2c(NC(=O)CCC(=O)O)sc3c2CCCCC3)cc1 | 44* | 2 | -5 | -2 | 5
Cc1ccccc1CN(c1ccc(C(=O)N2CCN(C)CC2)cc1)S(C)(=O)=O | -2 | 5 | 0 | 2 | x
C/C(=N\NC(=O)c1ccc([N+](=O)[O-])cc1)c1c(O)cc(C)oc1=O | -6 | 5 | -3 | 0 | x
COc1ccccc1CNC(=O)C(NS(=O)(=O)c1cccc2nsnc12)C(C)C (stereo not given) | -3 | 3 | 1 | 6 | x
CCOC(=O)c1ccc(-n2c(CCC(=O)O)ccc2-c2cccs2)cc1 | 47* | 0 | 3 | 2 | 6
Nc1nc(N)c2[nH]c(=S)[nH]c2n1 | 54* | -6 | -3 | 2 | 9
COc1ccc(/C=N/N2C(C)CCCC2C)cc1O (stereo not given) | -3 | 2 | -1 | 2 | x
CS(=O)(=O)N1N=C(c2cccs2)CC1c1ccco1 (stereo not given) | 41* | 4 | 5 | 4 | 4
CCCc1cc(CN2CCOCC2)c(O)c(CN2CCOCC2)c1O | 64* | -6 | -5 | -5 | 64*
O=C(NCc1ccc2c(c1)OCO2)c1nc(S(=O)(=O)Cc2ccccc2)ncc1Cl | 25* | 0 | 2 | -3 | 17
O=C(CCSc1ccc(Cl)cc1)c1cccs1 | 48* | 0 | -4 | -3 | 43*
SMILES | PRMT1 inh | LEDGF integ inh | MBD2 inh | UHRF1 binding | PRMT1 confirm
CCN1CCN(CC(=O)N2N=C(c3cccs3)CC2c2ccc(OC)c(OC)c2)C(=O)C1=O (stereo not given) | 6 | 1 | -5 | 2 | x
CCN(CC#CCC1(O)c2ccccc2-c2ccccc21)CCO | -2 | 0 | 7 | 19 | x
C=CCn1cccc(C(=O)Nc2ccc(C)c(C)c2)c1=O | -1 | 1 | -3 | 1 | x
COc1ccc(C(=O)Oc2ccc(C(=S)N3CCOCC3)cc2)cc1 | 57* | -3 | 0 | 4 | 2
CCOC(=O)[C@]12CCCCC/C=C\1N(Cc1ccc(OC)cc1)C(=O)[C@H]2CC(=O)N1CCSCC1 | 0 | 1 | 3 | 2 | x
NC(=S)NN=C(c1ccc(F)cc1)C1CC1 | -2 | 0 | -2 | 3 | x
Cc1ccc(C)c2[nH]c(=O)c(CN(Cc3ccc4c(c3)OCO4)Cc3nnnn3Cc3ccco3)cc12 | 28* | 18* | 2 | 4 | -4
COc1ccc(S(=O)(=O)N2CCOCC2)cc1NC(=O)CSc1nnc(C2CC2)n1C1CC1 | 40* | -2 | 0 | -1 | 0
Cc1cc(C)cc(-n2c3nc4ccccc4nc3c3c(=O)n(Cc4ccco4)cnc32)c1 | 52* | 2 | 1 | 2 | 18
CC(Oc1ccccc1Cl)C(=O)Nc1ccccc1C(=O)N1CCOCC1 (stereo not given) | 1 | 1 | -4 | 0 | x
CC1CCCC(C)N1C(=O)COC(=O)c1cc(-c2cccs2)nn1-c1ccccc1 (stereo not given) | -2 | -1 | -1 | 0 | x
NC(CSS(=O)(=O)O)=NCCC12CC3CC(CC(O)(C3)C1)C2 | 41* | -3 | 0 | 0 | 44*
COc1ccc2c(c1)Cc1sc(NC(=O)c3cccnc3)nc1-2 | -2 | -5 | -2 | -6 | x
Cc1occc1C(=O)NNS(=O)(=O)c1ccc([N+](=O)[O-])cc1 | 2 | 1 | 0 | -2 | x
CC(C)=C1C2C=CC1C1C(=O)N(c3ccc4c(c3)OCO4)C(=O)C21 (stereo not given) | 73* | -2 | 2 | 5 | 5
CCOC(=O)C1CCCN(C2CC(=O)N(c3ccc(C)c(C)c3)C2=O)C1 (stereo not given) | 46* | -1 | 4 | 5 | 4
COc1ccccc1NS(=O)(=O)c1ccc2oc(N)nc2c1 | 0 | 0 | 2 | -2 | x
Cc1[nH]c2ccccc2c1C1=CC(=O)C=CC1=O | 96* | -3 | -3 | -2 | 93*
O=C(CC1Sc2ccccc2NC1=O)NNc1ccc(Cl)cc1Cl (stereo not given) | 8 | -3 | 7 | 3 | x
O=[N+]([O-])c1ccc(S(=O)(=O)NN=Cc2ccc(Cl)c(Cl)c2)cc1 | 3 | -2 | -4 | -1 | x
CCOc1ccc(-n2ccnc(SCC(=O)Nc3cccc(OC)c3)c2=O)cc1 | 39* | 0 | 7 | 3 | 42*
O=C(C1=NN[C@@H]2C(=O)N(c3cccc(F)c3)C(=O)[C@H]12)c1cnccn1 | 36* | -2 | 4 | 0 | 14
CCN1CCN(C(=S)c2ccc(Cl)c(Cl)c2)CC1 | 63* | -1 | -2 | 6 | 49*
Cc1cccc2sc(NC(=O)Cn3cccc3)nc12 | 33* | 1 | 2 | 3 | 19
CCOc1ccc(NC(=O)CN(C)C(=O)c2cccnc2Sc2ccc(Cl)cc2)cc1OCC | 0 | 1 | -1 | 1 | x
SMILES | PRMT1 inh | LEDGF integ inh | MBD2 inh | UHRF1 binding | PRMT1 confirm
COC/C=C/C1=CC2=CC(=O)C(C)(OC(=O)C3CCCC3)C(=O)C2=CO1 (stereo not given) | 46* | 64* | 5 | 29* | 24*
CCN1/C(=C\C(=S)Nc2ccccc2)Sc2ccccc21 | 71* | 2 | -5 | -4 | 16
CC(C)c1ccc(/C=N/n2c(COc3ccccc3)n[nH]c2=S)cc1 | 31* | -7 | -2 | 1 | 21
COc1cc(OC)cc(-c2nc(-c3ccccc3OC)no2)c1 | 0 | 3 | -4 | 2 | x
O=S(=O)(c1cccc(-c2n[nH]c(=S)n2-c2ccc(OC(F)(F)F)cc2)c1)N1CCOCC1 | 27* | 4 | -3 | -1 | 15
COc1ccc(C2NC(=S)N3C(c4ccc(OC)cc4)NC(=S)N23)cc1 (stereo not given) | 46* | 4 | -5 | 2 | 5
S=c1[nH]ncn1/N=C/c1ccco1 | -4 | 4 | 2 | 1 | x
